Consider ten molecules from PubChem BioAssay (Tox21).

Results filed as inconclusive are left out. A number with no mark means an inactive call. Active and inactive are the calls of the source. Unless noted, calls come from the whole dose curve; as a rule, active = well fitted curve in the direction sought with a large enough effect in the repeat runs; inconclusive = weak or mixed curves; inactive = no such curve, though single readings can be large; an effect the other way counts as inactive or inconclusive.

Assay [1] in a line: qHTS assay to identify small molecule antagonists of the thyroid receptor (TR) signaling pathway (AID 743065). Note: nearly all actives have a fitted effect of over 55% in size. Note: potency is the fitted concentration of half-maximal effect. In outline: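 GH3.TRE-Luc rat pituitary cells carrying two TR response elements driving luciferase were plated for 4 h, given compound plus 1 nM T3 (final), and incubated 23.5 h at 37 C. ONE-Glo luminescence measured reporter inhibition; CellTiter-Fluor fluorescence tracked cytotoxicity.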

Assay [2] has as its system thyroid hormone receptor (rat, GH3 cells). The assay can be described thus: qHTS assay to identify small molecule agonists of the thyroid receptor (TR) signaling pathway (AID 743066; calls by dose curve; note: potency is the fitted concentration of half-maximal effect). For orientation: Quantitative high-throughput screening tests each substance at several concentrations.
Assay [3] is described as follows: qHTS assay to identify small molecule antagonists of the estrogen receptor alpha (ER-alpha) signaling pathway - cell viability counter screen (AID 743074; calls by dose curve;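 note: HEK293 cells carrying ER-alpha-UAS-bla reporter stimulated with 17beta-estradiol; % is set by controls: 0 for no effect and ±100 for the full control effect; nearly all actives have a fitted effect of over 45% in size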).
Assay [4] is described as follows: qHTS assay to identify small molecule antagonists of the estrogen receptor alpha (ER-alpha) signaling pathway using the BG1 cell line - cell viability counter screen (AID 743081).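 Note: compound given together with 17beta-estradiol as the ER stimulus; % is set by controls: 0 for no effect and ±100 for the full control effect; nearly all actives have a fitted effect of over 45% in size.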
Another assay has as its target Aromatase (Homo sapiens) (UniProt P11511). The assay can be described thus: qHTS assay to identify aromatase inhibitors (AID 743083). Note: nearly all actives have a fitted effect of over 55% in size. Note: potency is the fitted concentration of half-maximal effect.
Assay [5] is described as follows: qHTS assay to identify aromatase inhibitors - cell viability counter screen (AID 743084).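 Note: cells stimulated with testosterone during compound exposure; % is set by controls: 0 for no effect and ±100 for the full control effect; nearly all actives have a fitted effect of over 55% in size.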
Assay [6] concerns the target Aryl hydrocarbon receptor (Homo sapiens) (UniProt P35869). In words: qHTS assay to identify small molecule that activate the aryl hydrocarbon receptor (AhR) signaling pathway (AID 743085).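 Note: HG2L7.5c1 human HepG2 liver cells with stably integrated DRE-driven firefly reporter; % is set by controls: 0 for no effect and ±100 for the full control effect; nearly all actives have a fitted effect of over 15% in size.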 Put shortly: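 Measured in HG2L7.5c1 cells: CellTiter-Fluor signal (30 min incubation, 37C) for viability, then luciferase luminescence (30 min, room temperature). Compound contact time was 24 h at 37C, following a 5 h pre-incubation.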

Assay [7] is described as follows: qHTS assay to identify small molecule that activate the aryl hydrocarbon receptor (AhR) signaling pathway - cell viability counter screen (AID 743086).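 Note: HepG2 liver cells carrying the AhR DRE luciferase reporter; % is set by controls: 0 for no effect and ±100 for the full control effect; nearly all actives have a fitted effect of over 45% in size.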 Put shortly:
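HepG2-AhR-luc (HG2L7.5c1) cells, 4000/well, were preincubated 5 h at 37C, exposed to compound in qHTS format for 24 hr at 37C, then given CellTiter-Fluor for 30 min; viability was read as fluorescence in the reporter wells.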

The nature of assay [8]: qHTS assay for small molecule agonists of the antioxidant response element (ARE) signaling pathway (AID 743202; active = well fitted activation curve with a large enough effect in the signal ratio in the repeat runs, not every such curve was filed as active; the % refers to the signal ratio; note: % is set by controls: 0 for no effect and ±100 for the full control effect). Put shortly: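 Steps: seed ARE-bla HepG2 cells (2,000/well); incubate 5 h at 37 C; add compounds by pin tool; incubate 16 h at 37 C; add FRET substrate; read fluorescence after 2 h at RT.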
Assay [9] is described as follows: qHTS assay for small molecule agonists of the antioxidant response element (ARE) signaling pathway - cell viability counter screen (AID 743203; calls by dose curve; note: % is set by controls: 0 for no effect and ±100 for the full control effect; nearly all actives have a fitted effect of over 55% in size). Put shortly:
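Cytotoxicity was tested in parallel with the ARE reporter screen. ARE-bla HepG2 cells were exposed to compounds for 16 hrs, and viability was taken from CellTiter-Glo luminescence.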

Assay [10] is described as follows: qHTS assay for small molecule activators of the heat shock response signaling pathway - cell viability counter screen (AID 743209). Note: % is set by controls: 0 for no effect and ±100 for the full control effect; nearly all actives have a fitted effect of over 50% in size. Put shortly:
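Cytotoxicity counter screen run in parallel with the HSE beta-lactamase reporter, using the same wells. HeLa HSE-bla cells received compound for 5 h at 37 C; ATP-based CellTiter-Glo luminescence was measured after 30 min at room temperature.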

Assay [11] is described as follows: qHTS assay to identify small molecule agonists of the peroxisome proliferator-activated receptor delta (PPARd) signaling pathway - cell viability counter screen (AID 743211). Put shortly:
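Following 5 h plating at 37 C and 5% CO2, PPARd UAS-bla HEK293H cells took up test compounds for 17 h. Viability was quantified by luminescence 30 min after CellTiter-Glo addition at room temperature.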

Assay [12] addresses Peroxisome proliferator-activated receptor gamma (Homo sapiens) (UniProt P37231). In words: qHTS assay to identify small molecule agonists of the peroxisome proliferator-activated receptor gamma (PPARg) signaling pathway (AID 743094; active = well fitted activation curve with a large enough effect in the signal ratio in the repeat runs, not every such curve was filed as active; the % refers to the signal ratio; note: % is set by controls: 0 for no effect and ±100 for the full control effect). In outline:
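Cells from the PPARg UAS-bla HEK293H line are plated and incubated 5 h at 37C. Compounds in DMSO are pinned in and left 17 h at 37C. LiveBLAzer B/G substrate is then added for 1 h at room temperature before fluorescence is measured.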

The target is the same in assay [13]. The assay can be described thus: qHTS assay to identify small molecule antagonists of the peroxisome proliferator-activated receptor gamma (PPARg) signaling pathway (AID 743191; calls by dose curve; note: % is set by controls: 0 for no effect and ±100 for the full control effect; nearly all actives have a fitted effect of over 30% in size). Put shortly:
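GeneBLAzer PPARg UAS-bla HEK293H cells carrying a UAS-driven beta-lactamase reporter were plated at 3000 cells/well, preincubated 5 h at 37C, then given compound for 17 h at 37C; LiveBLAzer B/G FRET substrate was read after 1 h at room temperature.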

Assay [14] can be described thus: qHTS assay for small molecule activators of the heat shock response signaling pathway (AID 743210; active = well fitted activation curve with a large enough effect in the signal ratio in the repeat runs, with a control signal flat, not every such curve was filed as active; the % refers to the signal ratio;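 note: HeLa cells with beta-lactamase reporter driven by heat shock elements; % is set by controls: 0 for no effect and ±100 for the full control effect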). In outline: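 Activation of heat shock element-controlled beta-lactamase expression is measured in HeLa cells by LiveBLAzer FRET fluorescence, with compound exposure lasting 5 h at 37 C and substrate loading 2.5 h at room temperature.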
Assay [15] in a line: qHTS assay to identify small molecule antagonists of the peroxisome proliferator-activated receptor gamma (PPARg) signaling pathway - cell viability counter screen (AID 743194). Conditions: Potency: co-treated with 50 nM rosiglitazone. Put shortly: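 PPARg-UAS-bla HEK293H cells were plated, rested 5 h at 37 C, then treated with compounds plus rosiglitazone (50 nM final) for 17 h at 37 C; viability was then read by CellTiter-Glo luminescence after 30 min at room temperature.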

The target of assay [16] is Estrogen receptor (Homo sapiens) (UniProt P03372). In words: qHTS assay to identify small molecule agonists of the estrogen receptor alpha (ER-alpha) signaling pathway (AID 743075; calls by dose curve;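 note: HEK293 GripTite cells with ER-alpha and UAS-driven beta-lactamase reporter; % is set by controls: 0 for no effect and ±100 for the full control effect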).
Assay [17] shares this target. The assay can be described thus: qHTS assay to identify small molecule agonists of the estrogen receptor alpha (ER-alpha) signaling pathway using the BG1 cell line (AID 743079). Note: % is set by controls: 0 for no effect and ±100 for the full control effect; nearly all actives have a fitted effect of over 20% in size. Conditions: BG1Luc4E2 cells, ERE-luciferase agonist, 22 h; at 70.3 µM (top of the series).
Assay [18] can be described thus: qHTS assay to identify small molecule antagonists of the estrogen receptor alpha (ER-alpha) signaling pathway using the BG1 cell line (AID 743080; calls by dose curve;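 note: BG1 cells stimulated with 17beta-estradiol alongside compound; potency is the fitted concentration of half-maximal effect; nearly all actives have a fitted effect of over 25% in size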). In outline:
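BG1Luc4E2, endogenous ER-alpha, 4xERE-luc; 5 d charcoal-stripped FBS, phenol red free; 24 h plating; cpd + 17beta-estradiol 21.5 h, 37 C/5% CO2; CellTiter-Fluor viability 30 min, then ONE-Glo luciferase 30 min RT.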

Chain of Aryl hydrocarbon receptor (Homo sapiens) (P35869 whole entry, looked up): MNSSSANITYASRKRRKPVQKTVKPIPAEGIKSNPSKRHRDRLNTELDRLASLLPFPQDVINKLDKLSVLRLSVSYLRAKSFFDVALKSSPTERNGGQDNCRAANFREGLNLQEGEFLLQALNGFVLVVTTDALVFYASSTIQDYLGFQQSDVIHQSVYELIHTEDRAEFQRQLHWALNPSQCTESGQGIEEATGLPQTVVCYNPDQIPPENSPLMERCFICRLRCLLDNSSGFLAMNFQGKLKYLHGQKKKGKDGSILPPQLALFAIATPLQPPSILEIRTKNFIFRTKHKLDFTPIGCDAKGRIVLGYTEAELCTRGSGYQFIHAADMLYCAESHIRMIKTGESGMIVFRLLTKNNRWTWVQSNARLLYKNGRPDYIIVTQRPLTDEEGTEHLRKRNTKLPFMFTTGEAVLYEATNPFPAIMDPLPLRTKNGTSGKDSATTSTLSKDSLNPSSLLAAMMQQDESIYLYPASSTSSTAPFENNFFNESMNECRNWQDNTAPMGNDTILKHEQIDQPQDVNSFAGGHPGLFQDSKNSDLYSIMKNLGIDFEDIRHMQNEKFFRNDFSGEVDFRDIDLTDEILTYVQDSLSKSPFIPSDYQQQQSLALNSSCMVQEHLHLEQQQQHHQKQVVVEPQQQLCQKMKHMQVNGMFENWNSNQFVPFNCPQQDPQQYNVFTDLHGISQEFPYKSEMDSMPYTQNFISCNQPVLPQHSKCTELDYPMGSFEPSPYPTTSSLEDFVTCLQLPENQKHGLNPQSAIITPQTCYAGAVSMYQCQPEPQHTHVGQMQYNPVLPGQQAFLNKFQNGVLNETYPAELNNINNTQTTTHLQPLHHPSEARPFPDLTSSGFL
Chain of Aromatase (Homo sapiens) (P11511 whole entry, looked up): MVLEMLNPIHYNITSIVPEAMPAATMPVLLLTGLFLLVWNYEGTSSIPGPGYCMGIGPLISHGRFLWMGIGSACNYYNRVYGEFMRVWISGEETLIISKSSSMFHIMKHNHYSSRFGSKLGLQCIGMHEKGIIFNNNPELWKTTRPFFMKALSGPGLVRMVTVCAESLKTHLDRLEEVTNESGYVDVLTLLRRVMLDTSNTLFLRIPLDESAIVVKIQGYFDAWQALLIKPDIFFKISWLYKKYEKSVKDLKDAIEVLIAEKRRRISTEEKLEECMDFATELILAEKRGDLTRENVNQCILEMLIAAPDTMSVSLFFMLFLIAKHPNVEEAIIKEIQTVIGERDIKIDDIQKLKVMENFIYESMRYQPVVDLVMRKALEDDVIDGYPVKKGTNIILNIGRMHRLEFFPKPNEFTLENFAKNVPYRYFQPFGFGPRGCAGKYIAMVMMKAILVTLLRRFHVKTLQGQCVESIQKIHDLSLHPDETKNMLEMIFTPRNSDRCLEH
Chain of Peroxisome proliferator-activated receptor gamma (Homo sapiens) (P37231 whole entry, looked up): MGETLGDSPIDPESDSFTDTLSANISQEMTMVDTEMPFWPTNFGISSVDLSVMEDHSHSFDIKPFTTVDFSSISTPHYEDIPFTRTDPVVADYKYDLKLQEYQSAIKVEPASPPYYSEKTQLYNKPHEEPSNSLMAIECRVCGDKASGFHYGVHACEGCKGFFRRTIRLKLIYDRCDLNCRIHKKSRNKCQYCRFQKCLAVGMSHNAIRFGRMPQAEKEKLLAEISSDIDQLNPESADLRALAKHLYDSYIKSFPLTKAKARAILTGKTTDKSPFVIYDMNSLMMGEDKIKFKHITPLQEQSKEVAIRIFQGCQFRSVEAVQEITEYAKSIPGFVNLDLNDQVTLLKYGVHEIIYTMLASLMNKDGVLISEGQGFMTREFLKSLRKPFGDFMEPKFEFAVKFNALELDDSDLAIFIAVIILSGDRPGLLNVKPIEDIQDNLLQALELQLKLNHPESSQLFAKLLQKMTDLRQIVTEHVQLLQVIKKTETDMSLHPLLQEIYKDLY
Chain of Estrogen receptor (Homo sapiens) (P03372 whole entry, looked up): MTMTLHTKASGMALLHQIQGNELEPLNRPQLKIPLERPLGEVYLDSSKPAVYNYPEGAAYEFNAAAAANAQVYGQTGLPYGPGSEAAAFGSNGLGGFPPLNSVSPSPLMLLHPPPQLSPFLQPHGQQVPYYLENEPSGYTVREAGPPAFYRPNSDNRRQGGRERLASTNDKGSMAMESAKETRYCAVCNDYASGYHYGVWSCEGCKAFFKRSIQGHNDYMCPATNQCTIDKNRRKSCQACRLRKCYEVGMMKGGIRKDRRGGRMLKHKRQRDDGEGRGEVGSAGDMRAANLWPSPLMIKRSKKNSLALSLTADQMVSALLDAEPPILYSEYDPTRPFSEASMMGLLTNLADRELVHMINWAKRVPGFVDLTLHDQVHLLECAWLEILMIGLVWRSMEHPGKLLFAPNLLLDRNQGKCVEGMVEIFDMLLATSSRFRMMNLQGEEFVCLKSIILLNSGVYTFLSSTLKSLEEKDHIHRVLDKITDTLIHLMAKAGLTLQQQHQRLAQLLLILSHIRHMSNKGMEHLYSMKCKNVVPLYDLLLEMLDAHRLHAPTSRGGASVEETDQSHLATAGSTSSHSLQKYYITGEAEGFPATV

`C[C@]12CC[C@H]3[C@@H](CC=C4C[C@@H](O)CC[C@@]43C)[C@@H]1CC[C@@H]2O`: the Potency result (in [1]; in assay [2]; in assay [4]; with Aromatase (Homo sapiens); in assay [5]; in assay [6]) was “inactive” throughout. In addition, the Potency entry in [8], in [9], in assay [10] and in assay [11] was “inactive” in each case. For the same molecule, the result in assay [3] and in assay [7] was inactive.
As to `COc1cc(OC)nc(Oc2cccc(Oc3nc(OC)cc(OC)n3)c2C(=O)O)n1`, the Potency entry (in assay [1]; in assay [2]; in assay [4]; with Aromatase (Homo sapiens); in assay [5]; in assay [6]) was “inactive” throughout. Also, the Potency entry in [13], in assay [8], in assay [10] and in assay [11] was “inactive” each time. Further, the outcome in assay [3], in [7], in assay [12] and in [14] was inactive.
For the molecule `COC(=O)c1ccccc1S(=O)(=O)NC(=O)Nc1nc(C)cc(C)n1`, the Potency result (in assay [1]; in assay [2]; in [4]; in the assay with Aromatase (Homo sapiens); in [5]; in assay [6]) was “inactive” in each case. The Potency result in [13], in assay [15], in assay [8], in assay [9], in assay [10] and in assay [11] was “inactive” throughout. Besides, the molecule was called inactive in assay [3], in assay [7] and in assay [12].
As for `[As]#[In]`, the Potency result (in assay [1]; in assay [2]; in assay [4]; with Aromatase (Homo sapiens); in [5]; in [6]) was “inactive” in each case. Besides, the Potency entry in assay [9], in [10] and in assay [11] was “inactive” each time. Besides, the call in [3] and in assay [7] was inactive.
For `CN/C(=N\[N+](=O)[O-])NCC1CCOC1` (stereo unspecified), the Potency entry (in assay [1]; in [2]; in assay [4]; with Aromatase (Homo sapiens); in [5]; in assay [6]) was “inactive” each time. In addition, the Potency entry in assay [15], in assay [8], in [9] and in [11] was “inactive” each time. For the same molecule, the molecule was classed as inactive in assay [3], in assay [7] and in [14].
As to `CC(C)[N+](=O)[O-]`, the Potency entry (in assay [1]; in [2]; in assay [4]; with Aromatase (Homo sapiens); in assay [5]; in [6]) was “inactive” throughout. Further, the Potency entry in [15], in assay [8], in assay [9], in assay [10] and in assay [11] was “inactive” throughout. In addition, the outcome in assay [3], in assay [7], in assay [12] and in [14] was inactive.
In the case of `COC(C)(C)C`, the Potency result (in assay [1]; in [2]; in assay [4]; with Aromatase (Homo sapiens); in assay [5]; in assay [6]) was “inactive” throughout. The Potency entry in assay [15], in assay [8], in [10] and in assay [11] was “inactive” throughout. Also, the molecule was called inactive in assay [3], in assay [7] and in [14].
In the case of `CC1(C)COP(Oc2ccccc2)OC1`, the Potency entry (in assay [1]; in assay [4]; with Aromatase (Homo sapiens); in [5]; in assay [6]; in assay [9]) was “inactive” in each case. Also, the Potency entry in assay [10] and in assay [11] was “inactive” each time. For the same molecule, the Potency in [2] is 54.5 µM (active). In addition, the result in [3], in assay [7] and in [14] was inactive.
Consider `Fc1ccc(C2(Cn3cncn3)OC2c2ccccc2Cl)cc1` (stereo unspecified), for which the values for the Potency (in [1]; in [18]; with Aromatase (Homo sapiens)) were 30.6 µM (active), 68.6 µM (active) and 3.86 µM (active), respectively. Also, the Potency entry in assay [2], in assay [16], in [4], in assay [5], in assay [15] and in assay [8] was “inactive” in each case. The Potency entry in assay [9], in assay [10] and in [11] was “inactive” throughout. Moreover, the call in [3], in assay [12] and in assay [14] was inactive. Besides, the activation in assay [17] is -28.4%.
On to `O=NN1CCCCC1`, for which the Potency entry (in [1]; in assay [2]; in assay [4]; with Aromatase (Homo sapiens); in assay [5]; in [6]) was “inactive” throughout. In addition, the Potency entry in [13], in assay [15], in [8], in assay [9] and in [11] was “inactive” throughout. Moreover, the molecule was called inactive in [3], in [7], in assay [12] and in assay [14].
